# Reference: PMC7826789 (International Journal of Molecular Sciences, 2021)
# What was measured:
# Details in all cases: Compound Concentration (nM):1000
# MRCKA = system: T1, MRCKA
# T1 construct: gene CDC42BPA
# MRCKB = system: T2, MRCKB
# T2 construct: gene CDC42BPB
# MST1R = system: MST1R
# MST1 = system: T3, MST1
# T3 construct: gene STK4
# MST2 = system: T4, MST2
# T4 construct: gene STK3
# MST3 = system: T5, MST3
# T5 construct: gene STK24
# MST4 = system: MST4
# MTOR = system: MTOR
# MUSK = system: MUSK
# MYLK2 = system: MYLK2
# MYLK4 = system: MYLK4
# MYLK = system: MYLK
# MYO3A = system: MYO3A
# MYO3B = system: MYO3B
# NDR1 = system: T6, NDR1
# T6 construct: gene STK38
# NDR2 = system: T7, NDR2
# T7 construct: gene STK38L
# NEK10 = system: NEK10
# NEK11 = system: NEK11
# NEK1 = system: NEK1
# NEK2 = system: NEK2
# 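Further: KINOMEscan scanMAX binding as percent activity remaining versus control; lower means stronger binding.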
SMILES,Percent Control (MRCKA) [%],Percent Control (MRCKB) [%],Percent Control (MST1R) [%],Percent Control (MST1) [%],Percent Control (MST2) [%],Percent Control (MST3) [%],Percent Control (MST4) [%],Percent Control (MTOR) [%],Percent Control (MUSK) [%],Percent Control (MYLK2) [%],Percent Control (MYLK4) [%],Percent Control (MYLK) [%],Percent Control (MYO3A) [%],Percent Control (MYO3B) [%],Percent Control (NDR1) [%],Percent Control (NDR2) [%],Percent Control (NEK10) [%],Percent Control (NEK11) [%],Percent Control (NEK1) [%],Percent Control (NEK2) [%]
COc1cc2ncn(-c3cc(O[C@H](C)c4ccccc4Cl)c(C(N)=O)s3)c2cc1OC [GSK237701A],89,96,94,43,0,93,91,100,89,45,45,94,100,100,84,100,95,78,51,3.7
O=C1Nc2ccc(C(=O)c3ccco3)cc2C1=Cc1cc(Cl)c(O)c(Cl)c1 [GW406108X],100,100,100,93,0,86,79,100,100,100,69,51,34,100,95,88,3.3,100,78,83
Cl.O=C(Nc1ccc(Oc2ccc3[nH]c(NC(=O)c4ccco4)nc3c2)cc1)Nc1cc(C(F)(F)F)ccc1F [GW683134A],94,89,100,100,100,100,87,100,5.6,38,100,100,100,100,100,76,100,100,80,100
NS(=O)(=O)c1ccc(N/N=C2\C(=O)Nc3ccc(-c4cnco4)cc32)cc1 [GW276655],100,98,92,100,40,77,53,100,100,73,49,50,77,100,67,68,89,93,71,100
COc1ccc2cc(-c3c(-c4ccncc4)nc(-c4ccc(S(C)(=O)=O)cc4C)n3C)ccc2c1 [SB-633825],93,88,85,66,60,100,82,100,99,100,93,82,53,18,77,63,69,90,100,93
COc1cc(N2CCN(C(C)C)CC2)ccc1Nc1nc(Nc2ccc(F)cc2C(=O)NC[C@@H](O)CO)c2cc[nH]c2n1 [GSK1392956A],100,100,100,100,92,90,94,100,100,100,82,0.3,88,100,99,91,34,100,82,99
CN1CCN(C(=O)c2ccc(NC(=O)Nc3ccc(N(C)c4ccnc(Nc5ccc(CS(C)(=O)=O)cc5)n4)cc3)cc2)CC1.Cl [GW830263A],89,86,41,96,16,47,11,100,11,36,98,100,7,23,54,100,94,100,63,89
COc1cc2ncnc(Nc3ccc4c(cnn4Cc4ccccc4)c3)c2cc1OC.Cl [GW282449A],100,100,100,100,100,100,94,100,100,100,100,100,100,100,100,100,100,100,95,100
CCS(=O)(=O)c1ccc(OC)c(Nc2ncc(-c3cccc(F)c3)o2)c1 [GW621970X],100,100,100,100,100,100,93,100,100,98,100,100,100,100,100,100,100,93,84,100
COc1ccc(COc2ccc(Cc3cnc(N)nc3N)cc2OC)cc1 [GW632580X],100,100,100,85,73,97,90,96,100,100,100,100,92,100,93,86,95,100,100,84
Cl.c1ccc(Cc2nc3ccc(Nc4ncnc5ccccc45)cc3[nH]2)cc1 [GR269666A],100,100,100,100,100,100,100,100,100,100,100,100,100,100,100,100,100,100,99,100
C/C(Nc1ccc(S(N)(=O)=O)cc1)=C1/C(=O)Nc2ccccc21 [GW335962X],100,92,100,82,100,27,8.4,96,100,100,100,70,66,100,65,87,100,100,75,100
NS(=O)(=O)c1ccc(N/N=C2\C(=O)Nc3ccc(C(=O)NCc4ccncc4)cc32)cc1 [GW300657X],100,98,100,100,45,73,75,97,83,100,83,45,68,100,76,82,48,40,80,79
O=C(Nc1n[nH]c2nc(-c3ccc(O)cc3)c(Br)cc12)C1CC1 [SB-725317],100,100,100,100,100,100,77,100,100,5.9,100,56,48,100,100,100,100,100,99,100
COc1cc(/C=N/Nc2ncnc3[nH]ncc23)ccc1O [GW578748X],100,100,100,100,86,93,20,96,100,81,38,68,100,100,73,100,100,28,70,100
COc1cccc(-n2ncc3c(N/N=C/c4ccncc4)ncnc32)c1 [GW784752X],100,100,100,100,100,93,74,100,100,91,100,89,100,100,96,100,84,100,84,100
NS(=O)(=O)c1ccc(N/N=C2\C(=O)Nc3ccc(Cl)cc32)cc1 [GW280670X],100,100,100,100,100,100,63,100,100,100,100,80,100,100,91,100,100,100,100,100
COc1ccc2[nH]c3c4[nH]c5ccc(OC)cc5c4c4c(c3c2c1)C(=O)NC4=O [GW296115X],76,89,93,100,82,76,85,100,83,82,49,6.9,81,100,57,72,93,100,100,78
CCn1c(-c2nonc2N)nc2c(C#CC(C)(C)O)nc(OCCNC)cc21.Cl [GSK949675],100,100,100,100,100,100,100,85,100,98,100,88,100,98,87,81,100,100,100,100
CN(C)c1cc2c(Nc3ccc4c(cnn4Cc4ccccc4)c3)ncnc2cn1 [GW282974X],100,84,100,100,83,90,83,100,95,98,86,100,92,99,100,84,89,100,79,66
